Hit rate of the full screen: of about 300,000 compounds, about 1,200 (0.4%) were called active. Cut-off read from the data, not from the text of the source: active = activity change below about -75% (passing the limit was not always enough); inconclusive = no clear call, values can overlap the other calls. This excerpt belongs to a sample that is enriched for actives.
Test: Vibrio harveyi AI-2 quorum sensing modulators, primary screen, JMH597 strain, luminescence/OD600 ratio (AID 2094);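 note: luminescence divided by OD600 gain over 9 h not by final OD600 alone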
Settings: Vibrio harveyi JMH597 AI-2 luminescence/OD600 ratio, 9 h; at 7.5 µM; hits give low values; 0 = neutral-control median; strain lacks LuxN and CqsS sensors

Activity change, active:
O=C(Nc1ccc(Oc2ccccc2)cc1)c1ccco1 -96.6%
C=CCSc1nsc(NC(=O)Nc2cccc(C(C)=O)c2)n1 -85%
COc1cccc(NC(=O)NCc2ccc(F)cc2)c1 -88.7%
O=C(Nc1ccccc1Cl)/C(Cl)=C(\Cl)S(=O)c1ccccc1 (configuration not stated) -84.8%
O=C(Nc1ccc(F)c(Cl)c1)C1CCN(S(=O)(=O)c2cccnc2)CC1 -93.8%
CC(C)(C)c1ccc(OC2=CS(=O)(=O)c3ccccc32)cc1 -84.2%
Nc1c(-c2ccccc2)nnn1Cc1ccccc1 -76.6%
C=CS(=O)c1sc(Cl)c(N2CCOCC2)c1[N+](=O)[O-] (configuration not stated) -83.3%
Cc1cc(C(=O)OCC(=O)Nc2ccc(F)c(F)c2)c(C)o1 -93.5%
COc1ccc(Cc2nnc(N/N=C/c3ccccc3O)[nH]c2=O)cc1OC -86.4%
O=C(O)c1ccc(N/N=C/c2cn(-c3ccccc3)nc2-c2cccs2)cc1 -83.5%
Cc1nn(CC(=O)Nc2ccc(F)cc2)c(=O)c2ccccc12 -95.2%
O=C1COc2ccc(S(=O)(=O)Nc3ccc(OC(F)(F)F)cc3)cc2N1 -94.2%
CN(C)c1ccc(/C=C/C(=O)c2ccc(O)cc2)cc1[N+](=O)[O-] -93%
Oc1ccc(N=Nc2nccs2)c(O)c1 -86.3%
O=C(/C=C/c1ccc2c(c1)OCCO2)c1ccc(O)cc1 -84.5%
Cc1cc(C(=O)N/N=C/c2cc([N+](=O)[O-])cc(C)c2O)n[nH]1 -86.5%
CN(C)S(=O)(=O)c1ccc(Oc2ccc(S(=O)(=O)N(C)C)cc2)cc1 -86.2%

Activity change, inactive:
COc1ccc(CN2CCn3ncc(C(=O)Nc4ccc(Cl)cc4Cl)c3C2=O)cc1 23.8%
CO/N=C/CC(=O)c1ccc(OC)cc1 8.95%
COc1ccc(-c2nn(-c3ccccc3)cc2/C=C\C(=O)Nc2ccc(C(=O)O)cc2)cc1 21.3%
COc1cccc(NC(=O)COc2cc(C)cc3oc(=O)cc(C)c23)c1 15.1%
CCOC(=O)c1sc(NC(=O)c2sc(C)nc2C)nc1C 1.24%
O=C(NCc1cccs1)C1CCN(S(=O)(=O)c2ccc(Cl)cc2)CC1 14.4%
CC(C)(C)OC(=O)CNC(=O)c1[nH]cnc1C(=O)N[C@@H](Cc1ccccc1)C(=O)OCc1ccccc1 20.9%
COc1ccc(N2CCN(S(=O)(=O)c3cc(Br)cnc3N)CC2)cc1 15.8%
O=C(NC1CCCCC1)c1ccc(-c2ccc(Cl)cc2)o1 2.19%
CC1=CC=CC2=N/C(=N\S(=O)(=O)c3ccc(F)cc3F)c3ccccc3CN12 21.6%
COc1ccc(CN(C)C(=O)c2cc(-c3ccc(C)cc3C)nc3ccccc23)c(OC)c1OC 10.3%
O=C(Cn1nc(C(=O)O)c2ccccc2c1=O)Nc1ccc(F)cc1 18.2%
COc1cc(C=O)c(Br)cc1OCC(=O)NCc1ccccc1 15.5%
COc1ccc2ccccc2c1/C=N/NC(=O)c1cc(C)[nH]n1 11.2%
CSCCC(NC(=O)COc1ccccc1)C(=O)OCC(=O)c1cc2ccccc2o1 (configuration not stated) 8.03%
O=C(NC1CCN(C(=S)Nc2ccc(Cl)cc2)CC1)C1CCCCC1 16.7%
COc1ccccc1C(=O)N1C(CC(=O)Nc2ccccc2C)C(=O)NC2CCCCC21 (configuration not stated) 6.5%
O=C(COc1cccc2c1CCNC2=O)NC1CCCCC1 2.05%
CCOC(=O)c1cc(C(C)C)sc1NC(=O)COC(=O)c1nccnc1N 29.5%
CC(=O)NC(CC(=O)Nc1cccc(S(=O)(=O)N2CCCC2)c1)c1ccccc1 (configuration not stated) 3.39%
COc1cc(C(=O)OCC(=O)NC(C)CCc2ccccc2)cc(OC)c1OC (configuration not stated) 17.1%
Cc1ccc(CCCOC(=O)C[N+]2(C)CCCCC2)cc1 20.1%
O=C(NC(=S)Nc1ccccc1C(=O)O)c1ccc(-c2ccc(Br)cc2)o1 9.83%
O=C(Nc1ccc(O)cc1)c1ccc(NC(=O)c2ccco2)cc1 7.66%
Cc1ccc(-c2noc(CN3CCN(Cc4ccccc4)CC3)n2)cc1 -10.7%
O=C(c1cc(COc2cccc(C(F)(F)F)c2)on1)N1CCSCC1 -30.7%
Cc1c(NC(=O)C(C)OC(=O)c2c3c(nc4ccccc24)CCC(C)C3)c(=O)n(-c2ccccc2)n1C (configuration not stated) 5.39%
CC(C)(C)c1ccc(Oc2ccc(N)cc2)cc1 -23.7%
COc1ccccc1NC(=O)COC(=O)Cc1ccc(S(=O)(=O)N2CCCCC2)s1 2.99%
CCN(CC)CCn1c2c(c(SCC(=O)Nc3ccc(C(C)C)cc3)nc1=O)CCC2 5.82%
O=C(NNC(=S)Nc1ccc(F)cc1)[C@H]1C[C@@H]1c1ccccc1 -11.8%
COc1ccc(C)cc1N(CC(=O)NC(C)c1ccccc1)S(C)(=O)=O (configuration not stated) 17.3%
C=C(C)c1cccc(C(C)(C)NC(=O)NC2CCCC2)c1 1.39%
Cc1cc(C)nc(S/C=C/C(=O)c2ccccc2)n1 4.08%
O=C(Nc1ccccc1Cl)Nc1cccc2cccnc12 24.3%
COc1cc(C(=O)NCc2ccncc2)cc(Br)c1OCc1ccccc1 36.8%
O=C(Nc1ccccc1)c1ccco1 10.6%
CSCCC(NC(=O)c1ccco1)C(=O)Nc1cc(C)ccn1 (configuration not stated) 30%
CC(=O)c1ccc(S(=O)(=O)N(C)CCCC(=O)N(C)Cc2ccccc2F)cc1 21.5%
CCCc1ccc(OCC(=O)NNC(=S)NC(=O)c2ccco2)cc1 -5.63%
S=C(NCc1ccc(Cl)cc1)NC12CC3CC(CC(C3)C1)C2 -20.7%
CCCC1NC(=O)NC(C)=C1C(=O)OCC (configuration not stated) 2.55%
Cc1nn(CC(=O)Nc2ccc3c(c2)nc(CN2CCCCC2)n3C)c(=O)c2ccccc12 18.4%
O=S(=O)(c1ccc(Cl)cc1)N1CCCN(c2ccc(C(F)(F)F)cn2)CC1 6.59%
O=C(NC(=O)N1CCSCC1)c1c(Cl)cccc1Cl 19.3%
CCc1ccc(S(=O)(=O)N/N=C\c2ccc([N+](=O)[O-])o2)cc1 28.2%
CC(=O)N1c2ccc(S(=O)(=O)N3CCC(C(=O)NC4CCCC(C)C4C)CC3)cc2CC1C (configuration not stated) 26.4%
Cc1ccccc1C(=O)N1CCN(c2ccc(NC(=O)c3cccs3)cc2)CC1 11.9%
O=C(Cc1ccc(F)cc1)N/N=C/c1ccc2c(c1)OCO2 14.4%
Cc1ccc(OCc2cc(C(=O)N(C)CCc3ccccc3)no2)cc1C 36%
CCCCCCNCCn1cnc2c(N)ncnc21 19.1%
CC1CCN(C(=O)Cn2nnnc2CN2CCOCC2)CC1 8%
CC(C)C(C)NC(=O)COc1ncnc2ccccc12 (configuration not stated) 19.9%
N/C(=N\OC(=O)Cc1ccccc1[N+](=O)[O-])c1ccc(Br)cc1 -5%
CCN(CC)c1ccc(S(=O)(=O)N2CCCCC2)cc1NC(=O)C1=COCCO1 0.314%
O=C1/C(=C/c2ccc3c(c2)OCO3)Oc2cc(OCC(=O)N3CC(O)C[C@H]3C(=O)O)ccc21 (some centres not stated) 29%
CC12CCC(=O)N1C(C(=O)NCCN1C(=O)S/C(=C\c3ccccc3F)C1=O)CS2 (configuration not stated) 17%
COc1ccc(C(=O)NCc2nnc(SCC(=O)NC3=NCCS3)n2C)cc1 -5.32%
O=C(O)/C=C/c1ccc2c(c1)OCCO2 6.59%
O=C(N/N=C/c1ccc([N+](=O)[O-])o1)c1cn(-c2ccccc2)nc1-c1ccc(F)cc1 7.69%
Cn1nnnc1SCC(=O)Nc1nc2ccccc2s1 32.4%
C/C(CC1CC(C)(C)OC1=O)=N/Nc1nc(-c2ccccc2)cs1 (configuration not stated) 26.9%
CC(=O)c1nn(-c2ccc(C)cc2)cc1C(=O)c1cccc(Br)c1 14.3%
COc1ccc(OCCC(=O)c2ccc(OC)cc2)cc1 30.2%
CCc1ccc(-c2cc(C)no2)cc1S(=O)(=O)NCCc1ccc(S(N)(=O)=O)cc1 9.18%
Cc1cccc(-c2noc(-c3ccc(F)cc3)n2)c1 2.4%
CCN(CC)c1ccc(NC(=O)c2ccc(=O)[nH]c2)cc1S(=O)(=O)Nc1ccc(OC)cc1 18.7%
CCSc1nsc(NC(=O)Nc2ccccc2OC)n1 11.5%
N#CCSc1nc(-c2ccccc2)nc2ccc(F)cc12 12.5%
O=c1[nH]c(NCCO)nnc1Cc1ccc(Cl)cc1 -1.67%
CSc1nsc(NC(=O)Nc2ccccc2)n1 37.1%
Cc1cccc(C(=O)OCC(=O)Nc2ccc(F)cc2)c1 -25.5%
CCOc1ccc(NC(=O)CC(Cc2ccc(Cl)cc2)C(=O)O)cc1 (configuration not stated) -20.6%
O=C(/C=C/c1ccc(Cl)c([N+](=O)[O-])c1)c1ccc(O)cc1 -37.5%
O=S1(=O)N=C(N(CCO)/N=C/c2ccccc2F)c2ccccc21 15.9%
CCN(CC(=O)Nc1cccc(S(=O)(=O)N2CCCCC2)c1)Cc1ccccc1 24.8%
CCCc1ccc(OCCNC(=O)c2ccccc2Br)cc1 28.5%
COc1ccc(C(=O)NC(=S)NNC(=O)c2c(-c3ccccc3)noc2C)cc1 26.1%
O=C(CC1SCCNC1=O)Nc1ccc(Cl)cc1 (configuration not stated) -15%
